Each structure is given as a SMILES string. Results filed as inconclusive are left out. The source made the active and inactive calls. The call rests on the fitted dose curve; in most records, active means well fitted inhibition curve with a large enough effect; inconclusive means small, poorly fitted or top-dose-only effect; inactive means no such curve, though single readings can be large or run the other way.
Potency means the concentration at half of the fitted maximal effect.

This experiment can be described thus: qHTS Screen of the MIPE 4.0 Collection Against Ewings Sarcoma (TC32) (AID 1259256). Further: nearly all actives have a fitted effect of over 45% in size. The note with it: TC32 Ewing sarcoma viability, CellTiter-Glo, 48 h; series mostly up to 45.8 µM. The text has this:
There is a large unmet medical need for treatments for Ewing sarcoma, a pediatric sarcoma. We sought to identify compounds that inhibited Ewing sarcoma cells in vitro with the goal to then test promising drugs in two drug combinations in vitro to look for synergistic drug combinations. Promising combinations would then proceed to additional validation, including in vivo testing.
Using the NCATS developed oncology compound library called the Mechanism of Interrogation Plate (MIPE), four Ewing sarcoma cell lines were evaluated (TC32, TC71, RDES, EW8). Compounds, in a 12-point titration series, were incubated with cells for 48 hours and the read out was cell viability (CellTiter-Glo from Promega). These initial experiments were used to select appropriate concentrations of each single agent for subsequent two-drug matrix combinations such that the concentrations in the matrices would span both activity and non-activity.
Cells, in the log phase of growth, were seeded in 5 uL of RPMI plus 5% FBS, […] L-glutamine, 100 U/ml penicillin and 100 ug/ml streptomycin into 1536-well solid-bottom white tissue culture treated Greiner Bio One Plates (789173-F) using a MultiDrop Combi (Thermofisher Scientific) dispenser and a small sterile cassette. One column was media alone to be used as a :"no cells" control. The plates were then covered with sterilized stainless steel gasketed lids from Kalypsys. After allowing cells to attach for 4 hours, 23 nL of test compound or control (negative control DMSO and positive control 9.2 uM Bortezomib-final) were added from a 1536-well polypropylene compound source plate to each well using a 1536 head pin tool from Kalypsys. Cells were then incubated for 48 hours at 37C, 95% relative humidity and 5% CO2. After 48 hours, plates were removed from the incubator and 3 uL of CellTiter-Glo (Promega) was added using an Aurora Flying Reagent Dispenser Bioraptor. Plates were incubated at room temperature for 10 minutes prior to reading the luminescence on the Viewlux (PerkinElmer). The relative luciferase units are used to calculate the percent activity using the activity of DMSO in the cells and no cells columns for normalization of no inhibition and full inhibition respectively.
(In general: qHTS replaces the single test concentration by a dilution series.)
Take `Cn1cncc1[C@@](N)(c1ccc(Cl)cc1)c1ccc2c(c1)c(-c1cccc(Cl)c1)cc(=O)n2C`: the Potency was 5.9 µM (active).

In the case of `O=C(O)Cn1nnc(-c2cc(N3CCC(Oc4cc(F)ccc4Br)CC3)no2)n1`, the Potency result was “inactive”.

Regarding `Nc1ccccc1NC(=O)c1ccc(CNC(=O)OCc2cccnc2)cc1`, the Potency is 1.66 µM (active).

Regarding `CCCNC(=O)Nc1ccc(Oc2ncnc3cc(OC)c(OC)cc23)cc1Cl`, the Potency entry was “inactive”.

For the compound `C[C@@H](Oc1cc(-c2cnn(C3CCNCC3)c2)cnc1N)c1c(Cl)ccc(F)c1Cl`, the Potency is 4.18 µM (active).

Take `CCCCN1CCC(CNC(=O)c2c3n(c4ccccc24)CCCO3)CC1`: the Potency is 13.2 µM (active).

For `Nc1nc(NCCNc2ncc(-n3ccnc3)c(-c3ccc(Cl)cc3Cl)n2)ccc1[N+](=O)[O-]`, the Potency was 9.35 µM (active).

Turning to `CCOc1cc2ncc(C#N)c(Nc3ccc(F)c(Cl)c3)c2cc1NC(=O)C=CCN(C)C`, the Potency is 0.132 µM (active).

`C[C@]12CC[C@H](O)CC1=CCC1C2CC[C@]2(C)C(n3cnc4ccccc43)=CCC12` (stereo not given in full): the Potency entry is “inactive”.

Turning to `CCn1cc(-c2ccnc3[nH]c(-c4cccc(CN(C)C)c4)cc23)c(-c2ccc(NC(=O)N(C)C)cc2)n1`, the Potency was 0.0469 µM (active).

Turning to `COc1ccc(-n2nc(C(N)=O)c3c2C(=O)N(c2ccc(N4CCCCC4=O)cc2)CC3)cc1`, the Potency result was “inactive”.

With `CC1(C)OC2=C(C(=O)c3ccccc3C2=O)[C@H](NCc2ccccc2)[C@H]1O`, the Potency was 3.32 µM (active).

For `CCOC(=O)C1=C(C)NC2=C(C(=O)CC(C)(C)C2)C1c1ccc(-c2ccccc2)cc1` (stereo not given), the Potency is 23.5 µM (active).

On to `COc1cc(C(=O)N2CCC(N3CCN(C)CC3)CC2)ccc1Nc1ncc2c(n1)N(C)c1ccccc1C(=O)N2C`, for which the Potency was 4.18 µM (active).

As to `Nc1ccn([C@@H]2CS[C@H](CO)O2)c(=O)n1`, the Potency entry is “inactive”.

With `CC(=O)c1c(C)c2cnc(Nc3ccc(N4CCNCC4)cn3)nc2n(C2CCCC2)c1=O`, the Potency is 14.8 µM (active).

Consider `O=C(NCCS(=O)(=O)c1ccc(C(F)(F)F)cn1)c1ccc(Cl)cc1`, for which the Potency entry was “inactive”.

On to `O=C1CCC[C@@H]2[C@H]3CCC[N+]4([O-])CCC[C@@H](CN12)[C@@H]34` (stereo not given in full), for which the Potency result is “inactive”.

In the case of `CC(C)CC(=O)Nc1n[nH]c2c1CN(C(=O)C1CCN(C)CC1)C2(C)C`, the Potency was 0.833 µM (active).

Consider `Clc1cccc(-n2nnnc2NCc2ccccc2Oc2ccccn2)c1Cl`, for which the Potency entry is “inactive”.

As to `CC(O)C1C(=O)N2C(C(=O)O)=C(SC3CNC(C(=O)N(C)C)C3)C(C)C12` (stereo not given), the Potency entry is “inactive”.

As to `O=C(O)c1ccc2c(c1)nc(Nc1cccc(Cl)c1)c1ccncc12`, the Potency is 5.9 µM (active).

Take `Nc1ccn([C@@H]2O[C@H](CO)[C@H](O)C2(F)F)c(=O)n1`: the Potency was 0.0187 µM (active).

On to `Cn1c(=O)n(-c2ccc(C(C)(C)C#N)cc2)c2c3cc(-c4cnc5ccccc5c4)ccc3ncc21`, for which the Potency is 0.0332 µM (active).

Consider `Nc1cccc(-c2cc3c(Oc4cccc(O)c4)ncnc3[nH]2)c1`, for which the Potency is 2.96 µM (active).

Consider `OCCCNc1cc(-c2ccnc(Nc3cccc(Cl)c3)n2)ccn1`, for which the Potency was 0.166 µM (active).

Turning to `Cc1c(CN2CCN(S(C)(=O)=O)CC2)sc2c(N3CCOCC3)nc(-c3cnc(N)nc3)nc12`, the Potency is 0.0372 µM (active).

Consider `COc1cccc(-c2ccc(NC(=O)C3=C(C(=O)O)CCC3)c(F)c2)c1`, for which the Potency was 16.6 µM (active).

On to `Cc1cc(Nc2cc(N3CCN(C)CC3)nc(Sc3ccc(NC(=O)C4CC4)cc3)n2)n[nH]1`, for which the Potency was 1.18 µM (active).

Take `NC1(Cc2ccc(Cl)cc2)CCN(c2ncnc3[nH]ccc23)CC1`: the Potency is 16.6 µM (active).

With `CCCCOc1c(C(=O)c2c(F)cc(C)cc2F)cnc2n[nH]cc12`, the Potency was 16.6 µM (active).

As to `Cc1cn2cc(C(=O)N(C)CCO)cc(N[C@@H]3CCOc4cccc(C)c43)c2n1`, the Potency result was “inactive”.

Consider `O=C(O)CO.[NH2-].[NH2-].[Pt+2]`, for which the Potency entry is “inactive”.

Turning to `C[C@H]1C[C@@H]2[C@@H]([C@@H](O)C[C@@]3(C)[C@H]2CC[C@]3(O)C(=O)CO)[C@@]2(C)C=CC(=O)C=C12`, the Potency result was “inactive”.

As to `Cc1[nH]nc2ccc(-c3cncc(OC[C@@H](N)Cc4ccccc4)c3)cc12`, the Potency is 2.96 µM (active).

In the case of `Cc1cnc(-c2cnc(NCCNc3ccc(C#N)cn3)nc2-c2ccc(Cl)cc2Cl)[nH]1`, the Potency is 11.8 µM (active).

Regarding `O=C(O)c1ccc2cc(-c3ccc(O)c(C45CC6CC(CC(C6)C4)C5)c3)ccc2c1`, the Potency is 0.372 µM (active).

On to `CC1(O)CC(c2nc(-c3ccc4ccc(-c5ccccc5)nc4c3)c3c(N)nccn23)C1` (stereo not given), for which the Potency is 0.0743 µM (active).

As to `Cc1cn2c(-c3cn[nH]c3)cnc2c(Nc2ccc(C(=O)N3CCNCC3)cc2F)n1`, the Potency is 13.2 µM (active).

Turning to `COc1c(N2C[C@@H]3CCCN[C@H]3C2)c(F)cc2c(=O)c(C(=O)O)cn(C3CC3)c12`, the Potency result is “inactive”.

Source of the values: PubChem BioAssay (NCATS).
